Test results as given in PubChem BioAssay AID651819 (National Center for Advancing Translational Sciences (NCATS), 2012).
The whole screen tested about 360,000 compounds, of which about 1,100 (0.31%) were called active. Rule as the data show it: active = activity change below about -30%; inactive = the rest. What follows is part of a selection rich in actives, with near analogues and random picks from the rest.

system: cytosolic chaperonin (CCT/TRiC complex); test: High-Throughput Screening for Modulators of Cytosolic Chaperonin Activity; details: purified chaperonin ATPase assay, HTRF ADP detection, 30 min; active compounds read low
Source text: The eukaryotic chaperonin named TRiC (for TCP-1 ring complex), also called CCT (for chaperonin containing TCP1), is an essential and conserved chaperone required for the folding and activation of 10-15% of the proteins encoded by the human genome. […] Despite its central role in cellular folding, little is known about TRiC mechanism and mode of substrate binding. Currently, no specific TRiC inhibitors are available. Given the early promise of other chaperone-directed inhibitors as cancer therapeutics (e.g. HSP90 inhibitors), inhibitors of TRiC activity may also selectively target transformed cells and have potential use as therapeutics for cancer.
To this end, a miniaturized assay was developed to screen against the Molecular Libraries Small Molecule Repository (MLSMR).
NIH Chemical Genomics Center [NCGC]
NIH Molecular Libraries Probe Centers Network [MLPCN]
Assay Submitter (PI): Judith Frydman, Stanford University
1.5 uL/well TRiC enzyme suspended in buffer (30 mM TRIS pH7.4, 100 mM KCl, 5 mM MgCl2, 1 mM DTT) was added with BioRAPTR FRD dispenser at 40 nM or 20 nM (based on the enzymatic activity of used batches) final concentration to a white solid bottom medium binding 1536-well plate (Greiner Bio-One, Monroe, NC), and quickly spanned down. 23 nl/well of compound solutions in DMSO were added with a pintool transfer (Kalypsis, San Diego, CA) at a single 76 uM final concentration. Next, 1.5 µl/well ATP was dispensed with BioraptR at 10 uM final concentration after which the plates were incubated at 37 deg C for 30 min. HTRF(R) Transcreener(R) ADP (Cisbio US, Bedford, MA) detection reagents were prepared accordingly to the protocol and dispensed into the plate (1.5 uL/well each), incubated for 30 min at ambient temperature. Then, the plates were read using Envision reader with excitation at 330nm and emission at 615nm (Eu(3)-Cryptate donor signal) and 665nm (d2 acceptor signal). The ratio of […] was calculated for each well.
% is scaled to controls: 0 for no effect and ±100 for the full control effect.

| SMILES | activity change |
| --- | --- |
| Cn1nc([N+](=O)[O-])nc1Sc1ccc(C(C)(C)C)cc1 | -4.31% (inactive) |
| CCOC(=O)C1CCN(C(=O)COc2cc(C)c(Br)c(C)c2)CC1 | -2.02% (inactive) |
| CC(C)NC(=O)CCCn1c(=S)[nH]c2cc3c(cc2c1=O)OCO3 | -1.56% (inactive) |
| COc1ccc(CN2CCCC(CNC(=O)c3ccc(F)cc3)C2)cc1OC (stereo unspecified) | -2.54% (inactive) |
| COC(=O)c1ccc(Nc2ncnc3sccc23)cc1 | -2.64% (inactive) |
| COc1cccc(CC2(CO)CCN(Cc3cnc(-c4cccc(C)c4)nc3)CC2)c1 | -1.28% (inactive) |
| CCOC(=O)CSc1ccccn1 | -41% (active) |
| CN(C)S(=O)(=O)N1CCC(Oc2cccc(C(=O)NCCCC3CCCC3)c2)CC1 | -87.6% (active) |
| CC(=O)c1cc2c(cc1NC(=O)Cn1nc(-c3ccc(F)cc3)ccc1=O)OCO2 | -31.8% (active) |
| CC(=O)c1c(C)c[nH]c1C | 0.144% (inactive) |
| CSc1nnc2c(n1)OC(c1cn(C)c3ccccc13)N(C(C)=O)c1ccccc1-2 (stereo unspecified) | -0.161% (inactive) |
| Cc1[nH]n(C)c(=O)c1C(=O)c1c(-c2c(Cl)cccc2Cl)noc1C | -45.8% (active) |
| COc1ccc(C2N=C(N)N=C(N)N2c2ccccc2)cc1OC (stereo unspecified) | -35.3% (active) |
| CNC[C@H](CC1CCCCC1)NC[C@H](NCCC1CCCC1)[C@H](C)O | -0.857% (inactive) |
| CCCCC(CC)CNC(=O)CCCCn1c(=O)[nH]c2ccsc2c1=O (stereo unspecified) | 1.33% (inactive) |
| O=C1NC(c2ccccc2)=NC1(Nc1ccccn1)C(F)(F)F (stereo unspecified) | -1.42% (inactive) |
| Nc1nc(NCC2CCCO2)nc(Nc2ccccc2F)c1[N+](=O)[O-] (stereo unspecified) | 0.16% (inactive) |
| Cc1ccc(C)c(OCCC(=O)OCC(=O)c2ccc3c(c2)NC(=O)CO3)c1 | -8.24% (inactive) |
| COC(=O)Nc1ncc(CN2C(=O)c3ccccc3C2=O)s1 | -0.4% (inactive) |
| Cc1nc(SCC(=O)NC2CCCC2)[nH]c(=O)c1C | -0.123% (inactive) |
| O=C1CCC(=O)N1c1ccc(NCCc2ccccc2F)c([N+](=O)[O-])c1 | -1.58% (inactive) |

| SMILES | activity change |
| --- | --- |
| C=CCN(N=Nc1cccc([N+](=O)[O-])c1)c1cccc([N+](=O)[O-])c1 | -0.537% (inactive) |
| CCOc1ccccc1NC(=O)CCc1nnc2ccc(NCc3ccco3)nn12 | 1.37% (inactive) |
| Cc1c(C(=O)Nc2cccc(S(=O)(=O)N3CCOCC3)c2)oc2ccccc12 | -1.92% (inactive) |
| O=C(NCc1ccncc1)C(=O)NCC1OCCN1S(=O)(=O)c1ccc(Br)cc1 (stereo unspecified) | -45.4% (active) |
| O=C(CCc1nnc2ccc(NCc3ccco3)nn12)Nc1cc(F)ccc1F | -33.9% (active) |
| Cc1ccc(-c2c(C)n([O-])c3c([n+]2=O)CCC3)cc1 | -0.716% (inactive) |
| COc1ccc2ccn(C)c2c1 | 1.51% (inactive) |
| Cc1ccc(-c2cc(C(F)(F)F)n3ncc(C(=O)N4CCCCC4c4cccnc4)c3n2)cc1 (stereo unspecified) | -3.01% (inactive) |
| CCc1nc2sc3c(Cl)ncnc3c2c2c1CCCC2 | -2.15% (inactive) |
| Cc1ccc(S(=O)(=O)NCC(=O)Nc2ccc3c(c2)OCCO3)cc1 | -2.11% (inactive) |
| CCc1ccc(C(=O)N2CCN(S(=O)(=O)c3sc(C(=O)O)c(C)c3C(=O)O)CC2)cc1 | -1.96% (inactive) |
| CC(=O)Cn1ncc(N2CCOCC2)c(Br)c1=O | -7.2% (inactive) |
| Cc1cc(C(F)F)nn1CC(=O)NC1CCCCCC1 | -0.636% (inactive) |
| COc1ccc(NC(=O)CSc2nnnn2-c2cccc(OC)c2)cc1 | 1.8% (inactive) |
| O=C(Nc1ccc(Cl)cc1)/C(=C1\CCCN1)[N+](=O)[O-] | 0.411% (inactive) |
| Nc1nc(Nc2ccccc2F)nc(NC2CCCCC2)c1[N+](=O)[O-] | -0.808% (inactive) |
| Cc1c(CC(=O)NCC(=O)NCC(=O)O)c(=O)oc2cc3oc4c(c3cc12)CCCC4 | -2.16% (inactive) |
| COC(=O)[C@@H](NC(=O)NCc1cccc(OC)c1)C(C)C | -2.29% (inactive) |
| Cc1cccc(N)c1SC1CCCCC1O (stereo unspecified) | -39.7% (active) |
| COc1cccc(-c2nn(-c3ccccc3)cc2/C=C(\C#N)C(=O)NCCCn2ccnc2)c1 | -0.966% (inactive) |
| O=C(NCCCNC(=O)NC1CCCCC1)NC1CCCCC1 | -1.85% (inactive) |

| SMILES | activity change |
| --- | --- |
| O=C(NCCCN1CCOCC1)c1cc(-c2ccccc2F)no1 | 1.6% (inactive) |
| COCc1ccc(C(=O)NC2CC(C)(C)Cc3c2cnn3-c2ccc(C)cc2)o1 (stereo unspecified) | -1.13% (inactive) |
| CC(=O)c1cc2c(cc1NC(=O)CN1CCCCCC1)OCO2 | -1.13% (inactive) |
| COc1ccc(NC(=O)CC(NC(C)c2ccccc2)C(=O)O)cc1 (stereo unspecified) | -0.408% (inactive) |
| CCCc1nc2c(C)cc(-c3nc4ccccc4n3C)cc2n1Cc1ccc(-c2ccccc2C(=O)O)cc1 | -0.702% (inactive) |
| COc1ccc(C(CC(=O)Nc2ccc(C)cc2)NC(=O)C(F)(F)F)cc1 (stereo unspecified) | 0.31% (inactive) |
| COc1cccc(CNS(=O)(=O)c2csc(C(N)=O)c2)c1 | 0.982% (inactive) |
| Brc1ccc(-c2csc(N/N=C/c3ccc4c(c3)OCO4)n2)cc1 | -49.7% (active) |
| CSCCC1NC2(C(=O)Nc3ccc(Cl)cc32)[C@@H]2C(=O)N(C3CCCC3)C(=O)[C@H]12 (stereo partly specified) | 1.03% (inactive) |
| COc1ccc(C2=NOC3(CC(=O)N(c4ccc(Cl)cc4)C3=O)C2)c(OC)c1 (stereo unspecified) | 1.68% (inactive) |
| CCc1ccc(/C=N/NC(=O)c2ccc(OC3CCCC3)cc2)s1 | -13.3% (inactive) |
| Cc1ccccc1CN1CCN(CC(=O)NCc2ccccn2)C1=O | 0.386% (inactive) |
| Cc1ccccc1NC(=O)C(C)c1ccc(-c2ccccc2)c(F)c1 (stereo unspecified) | -2.15% (inactive) |
| O=C(c1ccc(Cl)cc1)n1cnc2ccccc21 | -0.842% (inactive) |
| CCc1c(C)nc(SCC(=O)NC2CCCC2)[nH]c1=O | -41.7% (active) |
| COc1ccc(CC(=O)c2ccc(O)cc2O)cc1OC | -38.8% (active) |
| O=C1CC(c2ccccc2)C(=O)N2C(=O)CC(c3ccccc3)C(=O)N12 (stereo unspecified) | -3.94% (inactive) |
| CN1CCN(CC#CCC2(O)c3ccccc3-c3ccccc32)CC1 | -0.316% (inactive) |
| OCC1(CCc2ccccc2)CCN(Cc2ccc3nsnc3c2)CC1 | -4.83% (inactive) |
